Values joined by “and” are separate entries in the source; they are usually repeats but may differ in a detail not shown here. Identical values can stand only once. Counter-ions that a name gives are not always drawn. Unmarked numbers belong to inactive results.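 How the source made its calls: active = log2 fold change beyond 2 SD from the library mean after excluding viability outliers; inactive = within 2 SD.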
Biological target: PARP1 L713F-nLuc biosensor (HCT116) (UniProt P09874)
Test: PARP1 L713F-nLuc/akaLuc ratio relative to DMSO control (biosensor stabilization) (fold change); higher = more PARP1 biosensor stabilization (target engagement / stabilizer), active = hit call of the paper
Conditions: stock concentration (mM; final µM = stock mM x 1): 10; 24 h

PARP1 L713F-nLuc biosensor (HCT116), sequence (P09874 whole entry L713F, looked up): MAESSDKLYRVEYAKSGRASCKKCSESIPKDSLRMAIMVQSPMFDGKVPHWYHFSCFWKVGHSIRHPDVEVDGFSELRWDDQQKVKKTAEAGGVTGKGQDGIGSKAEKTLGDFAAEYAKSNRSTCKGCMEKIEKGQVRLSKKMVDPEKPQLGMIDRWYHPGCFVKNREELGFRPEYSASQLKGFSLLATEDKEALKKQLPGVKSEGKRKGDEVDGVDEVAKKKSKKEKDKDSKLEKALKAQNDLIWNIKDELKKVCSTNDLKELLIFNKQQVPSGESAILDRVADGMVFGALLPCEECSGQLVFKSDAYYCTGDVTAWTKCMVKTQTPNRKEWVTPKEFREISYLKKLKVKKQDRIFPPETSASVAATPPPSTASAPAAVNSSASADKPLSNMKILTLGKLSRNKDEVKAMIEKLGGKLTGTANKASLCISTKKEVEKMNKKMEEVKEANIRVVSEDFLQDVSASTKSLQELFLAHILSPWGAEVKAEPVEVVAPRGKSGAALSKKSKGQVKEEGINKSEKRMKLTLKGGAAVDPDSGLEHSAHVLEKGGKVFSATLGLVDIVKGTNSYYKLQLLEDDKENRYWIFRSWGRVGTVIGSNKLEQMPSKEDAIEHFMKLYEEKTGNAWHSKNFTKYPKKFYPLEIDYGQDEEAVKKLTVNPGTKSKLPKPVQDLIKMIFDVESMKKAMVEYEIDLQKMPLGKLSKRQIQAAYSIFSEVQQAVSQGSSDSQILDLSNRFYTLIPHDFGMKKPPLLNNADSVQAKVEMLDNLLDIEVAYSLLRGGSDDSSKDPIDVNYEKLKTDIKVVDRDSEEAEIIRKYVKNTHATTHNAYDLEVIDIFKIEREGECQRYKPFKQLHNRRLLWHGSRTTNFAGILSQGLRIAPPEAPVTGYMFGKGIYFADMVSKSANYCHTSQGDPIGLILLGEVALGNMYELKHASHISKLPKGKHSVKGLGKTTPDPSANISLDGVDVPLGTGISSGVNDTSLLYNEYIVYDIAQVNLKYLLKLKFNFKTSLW

Structure (SMILES)	PARP1 L713F-nLuc/akaLuc ratio
COc1ccc2c(c1)c(C(=O)Nc1cc(C(=O)OC(C)(C)C)ccc1F)cn2C(C)=O	0.714
COCCOc1cnc2ccn([C@H](C)c3nnc4c(F)cc(-c5cnn(C)c5)cn34)c(=O)c2c1	0.857
CN1CCCN(C(=O)c2cccc(-c3ccc(/C=C4/C(=O)Nc5ccc(Cl)cc54)o3)c2)CC1	0.758
Cc1cnc(NC(=O)Nc2cc(Br)c(C)cc2OC[C@@H]2CNCCO2)cn1	0.787
CC1(N)CCN(c2cnc(-c3cccc(Cl)c3Cl)c(N)n2)CC1 [SHP099 dihydrochloride]	0.78
CNCc1ccc(-c2[nH]c3cc(F)cc4c3c2CCNC4=O)cc1 [Rucaparib (phosphate)]	5.55 (active)
O=C(O)c1ccc(CN2CCC(CN[C@@H]3C[C@H]3c3ccccc3)CC2)cc1	0.815 and 0.79 and 0.987
O=C1CN2Cc3c(ccc(Cl)c3Cl)N=C2N1 [Anagrelide HCl]	0.856
CNc1nc(-c2ccc3c(N)n[nH]c3c2)cc(N2C[C@@H](C(=O)NC3CCCCC3)CC[C@H]2C)n1	0.434
O=C(Nc1nc2cccc(-c3ccc(CN4CCS(=O)(=O)CC4)cc3)n2n1)C1CC1 [Filgotinib]	0.941
N#CCC1(n2cc(-c3ncnc4[nH]ccc34)cn2)CN(C2CCN(C(=O)c3ccnc(C(F)(F)F)c3F)CC2)C1 [Itacitinib adipate]	1.05
O=C(c1cccc(Br)c1)N1CCC(N2CCCC2)CC1	0.886
COc1cc(N2CCN(C)CC2)ccc1Nc1nccc(-c2cn(C)c3cnccc23)n1	0.923
Cc1cc(Nc2nc(N[C@@H](C)c3ncc(F)cn3)ncc2Cl)[nH]n1	0.882
Nc1cccc(Nc2ncc(-c3ccc(Cl)cc3)o2)c1	0.952
Cc1ccc(C(=O)Nc2ccc(S(=O)(=O)O)c3cc(S(=O)(=O)O)cc(S(=O)(=O)O)c23)cc1NC(=O)c1cccc(NC(=O)Nc2cccc(C(=O)Nc3cc(C(=O)Nc4ccc(S(=O)(=O)O)c5cc(S(=O)(=O)O)cc(S(=O)(=O)O)c45)ccc3C)c2)c1 [Suramin (sodium salt)]	0.738
COc1c(CN)cc(CN)cc1OCCCN1Cc2ccccc2C1 [MS31 (trihydrochloride)]	0.851
CCNC(=O)CCC/C=C\C[C@@H]1[C@@H](/C=C/[C@@H](O)CCc2ccccc2)[C@H](O)C[C@@H]1O [Bimatoprost]	0.942
O=C(Nc1ccc(Cl)cc1)c1cc2ccccc2cc1OP(=O)(O)O	1.35
O=C(c1ccc(/C=C/c2n[nH]c3ccccc23)cc1)N1CCNCC1	1.3

Structure (SMILES)	PARP1 L713F-nLuc/akaLuc ratio
Cc1nc(C(=O)NCC(=O)O)c(O)c2ccc(Oc3ccccc3)cc12 [Roxadustat]	1.02
CC/C(=C(\c1ccc(O)cc1)c1ccc(OCCN(C)C)cc1)c1ccccc1 [4-Hydroxytamoxifen]	0.97
Cc1cc(C)c(CNC(=O)c2cc(Cl)c3c(c2C)O[C@@](C)([C@H]2CC[C@H](N(C)C)CC2)O3)c(=O)[nH]1 [Valemetostat (tosylate)]	1.05
C[C@@H]1CCN(C(=O)CC#N)C[C@@H]1N(C)c1ncnc2[nH]ccc12 [Tofacitinib (citrate)]	0.775
O=C(Nc1ccnc(NC(=O)C2CC2)c1)c1c(Cl)cccc1Cl	1.13
CC(=O)c1c(C)cc2cccc(O)c2c1O [Nepodin]	0.91
Cc1nc(N)sc1-c1ccnc(Nc2ccc(N3CCOCC3)cc2)n1	0.726
CC(=O)O[C@@]12CO[C@@H]1C[C@H](O)[C@@]1(C)C(=O)[C@H](O)C3=C(C)[C@@H](OC(=O)[C@H](O)[C@@H](NC(=O)OC(C)(C)C)c4ccccc4)C[C@@](O)([C@@H](OC(=O)c4ccccc4)[C@H]21)C3(C)C [Docetaxel]	1.44
CCOC(=O)NCCCC(=O)NCCc1ccccc1 [Santacruzamate A]	0.97
O=C(NCCCNC(=O)Nc1cccc(C2=NCCN2)c1)Nc1cccc(C2=NCCN2)c1 [p32 Inhibitor M36]	1.09
O=c1ncn2nc(Sc3ccc(F)cc3F)ccc2c1-c1c(Cl)cccc1Cl	0.808
Nc1nc(Cl)nc2c1ncn2[C@H]1C[C@H](O)[C@@H](CO)O1 [Cladribine]	0.383
Clc1cc2c(NC3CCCC3)nnc(-c3ccncc3)c2cc1Cl	0.888
CCCc1cc(C)[nH]c(=O)c1CNC(=O)c1cc(-c2ccc(N3CCN(C)CC3)nc2)nc2c1cnn2C(C)C	1.04
O=C(O)C(Cc1c[nH]c2ccccc12)N1C(=O)c2ccccc2C1=O (centres undefined)	1.39
COc1ccc(COc2cc3oc(=O)c4cc(C(C)O)ccc4c3cc2OC)cc1 (centres undefined) [Palomid 529 (P529)]	0.578
N=C(NOCC(O)CN1CCCCC1)c1cccnc1 (centres undefined)	0.933
COc1cc(OC)cc(-c2noc(N3CCN(C)C4(CCN(c5ccnc(C)c5)CC4)C3)n2)c1	0.971
COc1cc2c(cc1OCCCN1CCCC1)N=C(N)C21CCC1	0.685

Source: the supplement of paper PMC11624193, “Coupling cellular drug-target engagement to downstream pharmacology with CeTEAM” (Nature Communications, 2024)
